Hits are enriched below; roughly 7.3% of the tested compounds scored in any of these assays.
ELG1 genotoxic – genotoxicity induction in ELG1-luciferase HEK293T cells; 330,000 compounds, 1.3% hits; Potency, µM (series often up to 46 µM), for the others: top-dose activity change, positive = activation, actives largely listed as activators; HEK293T ELG1-luciferase reporter, luminescence, 16 h; note: % of control where 0% means no effect; nearly all actives have a fitted effect of over 60% in size
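HEK293T cells expressing luciferase-tagged ELG1 were treated with compound or DMSO for 16 hr at 37°C. Luciferase activity was then read after 30 min with ONE-Glo at room temperature; rising signal flags genetic stress.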
p53 reactivation – re-activators of mutant p53; H1299 p53-A138V BP100-luciferase reporter, luminescence, 24 h; AID 504706; Potency, µM (highest dose often 92.2 µM), for inactives: at the top dose activity change, positive = activation, hits mostly activators; 320,000 compounds, 0.063% hits; note: % of control where 0% means no effect; nearly all actives have a fitted effect of over 45% in size
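p53-null H1299 cells stably carrying temperature-sensitive p53-A138V and a BP100-luciferase reporter were pinned with compounds (4-point, 1:5 series) and held 24 hrs at 37 deg C. Luminescence was read 10 min after detection reagent.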
Rab9 prom act – activators of Rab9 promoter; Huh7 Rab9 promoter-luciferase reporter, luminescence, 24 h; Potency, µM (series often up to 9.22 µM), inactives show at the top dose activation, negative = inhibition, hits mostly activators; 320,000 compounds, 2.8% hits; AID 485297; note: % of control where 0% means no effect; nearly all actives have a fitted effect of over 60% in size
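Rab9 promoter-driven luciferase in stably transfected Huh7 cells; 1500 cells/well rested 2 h, exposed to compound in DMSO for 24 h at 37 °C, 5% CO2. Luminescence read 10 min after adding luciferase reagent at ambient temperature.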
NPC1 prom act – activates the NPC1 promoter; Huh7 NPC1 promoter luciferase reporter, 24 h; Potency, µM (titrated, usually from 9.22 µM), for the others: at the top dose activation, hits mostly activators; 320,000 compounds, 2.4% hits; note: % of control where 0% means no effect; nearly all actives have a fitted effect of over 60% in size
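Huh7 reporter cells (NPC1 promoter driving luciferase) are dosed with compound for 24 h at 37 °C, 5% CO2; luciferase detection reagent is then added and luminescence measured after 10 min at ambient temperature.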
SMN2 splice enh – SMN2 splice variant enhancement | HEK293 SMN2-luciferase splicing reporter, luminescence, 30-36 h | Potency, µM (highest dose often 46.1 µM), without a hit: at the highest dose activity change, positive = activation, most hits filed as activators | 210,000 compounds, 2.8% hits | AID 1458; note: % of control where 0% means no effect; nearly all actives have a fitted effect of over 55% in size
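qHTS luciferase splicing reporter: luminescence rises when SMN2 exon 7 is included in transfected HEK293 cells. Compound exposure lasted 30-36 h at 37C, with 4.5 mM final sodium butyrate as control, followed by a ONE-Glo read.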
FLuc counter – inhibits or activates purified firefly luciferase, miR-21 counter-screen. purified FLuc, Km substrates, luminescence inhibition. Potency, µM (titrated, usually from 57.5 µM), inactives show at the highest dose activity change, negative = inhibition, hits mostly inhibitors. 360,000 compounds, 6.9% hits. AID 588342;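 note: plate controls were vehicle for no effect and reference inhibitor for full effect; nearly all actives have a fitted effect of over 55% in size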
Target sequence (P08659 whole entry, looked up): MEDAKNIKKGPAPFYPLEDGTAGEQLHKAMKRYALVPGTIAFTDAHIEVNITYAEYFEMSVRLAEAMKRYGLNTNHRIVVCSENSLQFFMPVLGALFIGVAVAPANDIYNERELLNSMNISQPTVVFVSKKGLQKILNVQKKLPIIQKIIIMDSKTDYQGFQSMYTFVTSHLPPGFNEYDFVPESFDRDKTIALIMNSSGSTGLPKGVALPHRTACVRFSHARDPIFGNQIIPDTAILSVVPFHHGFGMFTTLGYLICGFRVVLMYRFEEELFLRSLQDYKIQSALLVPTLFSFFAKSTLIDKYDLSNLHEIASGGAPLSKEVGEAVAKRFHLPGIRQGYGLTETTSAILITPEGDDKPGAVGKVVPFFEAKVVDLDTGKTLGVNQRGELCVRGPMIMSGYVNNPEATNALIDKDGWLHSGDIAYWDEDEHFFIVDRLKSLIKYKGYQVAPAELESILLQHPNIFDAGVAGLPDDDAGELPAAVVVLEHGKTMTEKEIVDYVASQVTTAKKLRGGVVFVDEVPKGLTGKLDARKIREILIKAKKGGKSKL
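Purified P. pyralis luciferase (10nM final) with 10uM D-luciferin and 10uM ATP (Km levels) in 50mM Tris acetate pH 7.5, 10mM Mg acetate, 0.01% Tween-20, 0.05% BSA; qHTS 6-point titration, ~60 µM downward; luminescence read.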
Active calls of the source: *; ? = inconclusive; · = no result given; [ ] = remark or other dose. Calls come from the whole dose curve; as a rule, active = well fitted curve in the direction sought with a large enough effect; inconclusive = small, poorly fitted or top-dose-only effect, or another doubt; inactive = no such curve, though single readings can be large; an effect the other way counts as inactive or inconclusive. Potency is the fitted concentration of half-maximal effect.

SMILES	ELG1 genotoxic	p53 reactivation	Rab9 prom act	NPC1 prom act	SMN2 splice enh	FLuc counter
O=C(NCC1CCCO1)c1cn(-c2ccccc2)nc1-c1ccccc1 (stereo unspecified)	-2%	1%	3%	14%	·	6.7µM*
Cc1c(/C=N\NC(=O)c2c[nH]c3ccccc23)cnn1C	6%	4%	14%	2%	27%	12µM*
COc1cccc(OCc2cc(C(=O)N3CCN(c4ccccc4OC)CC3)no2)c1	17%	?	?	?	·	15µM*
Cc1ccc(S(=O)(=O)O[C@H]2CC(C(C)(C)C)CC[C@@H]2c2ccccc2)cc1 (stereo partly specified)	·	·	·	·	0%[9.22 µM]	·
CCN(CC)c1ccc(NC(=O)c2ccccc2F)cc1	?	40µM*	0.56µM*	?	11µM*	6µM*
Cc1cccc(C(=O)NNc2ncnc3c2cnn3-c2ccc(C)cc2C)c1	·	·	·	·	·	-8%
Cc1ccc2nc(-c3ccccc3)c(-c3ccccc3)nc2c1	-8%	1%	2%	-3%	·	-11%
O=C(CN1C(=O)CSc2ccccc21)N/N=C/c1ccco1	0%	-5%	-3%	2%	·	-1%
Cc1ccc(C(=O)NCCn2cc(SCC(=O)Nc3nnc(C)s3)c3ccccc32)cc1	?	7%	26%	-3%	-55%	17µM*
COC(=O)c1c(NC(=S)NN2CCOCC2)sc2c1CCCC2	-4%	-2%	-3%	-2%	·	15µM*
CCS(=O)(=O)N1CC(=O)N(c2ccccc2C)C(C)(C(=O)NC2CCCCC2)C1 (stereo unspecified)	·	·	·	·	·	-1%
CC(C)(C)c1ccccc1NC(=O)C1=COCCO1	6%	3%	2%	-1%	·	2%
COc1cccc(C(=O)NNC(=O)c2cccnc2)c1	-1%	1%	0%	-3%	·	4%
COC(=O)c1ccc(N/N=C/c2cc([N+](=O)[O-])cc(OC)c2O)cc1	10%	-1%	-2%	6%	·	?
COc1ccc(-c2cc(C)nc3c(-c4ccc(OC)c(OC)c4)c(C)nn23)cc1	·	·	·	·	3%	6%
Cc1ccc(NC(=O)NCCN2C(=O)C3C4C=CC(C4)C3C2=O)cc1 (stereo unspecified)	7.3µM*	?	1.6µM*	2.5µM*	11µM*	17µM*
COC(=O)c1ccc(NC(=O)Nc2ccc(F)c(Cl)c2)cc1	8%	12%	29%	14%	-16%	27µM*
COc1ccc(OCC(=O)N/N=C(\C)c2cc3ccccc3o2)cc1	16%	?	15%	17%	27%	1.5µM*
COc1ccc(NS(=O)(=O)c2cc(NC(=O)c3ccncc3)ccc2N2CCOCC2)cc1	3%	-4%	0%	-1%	7.9µM*	3%
CCn1cc(/C=N\NC(=O)c2c[nH]c3ccccc23)c(C)n1	4%	29%	19%	15%	27%	21µM*
O=[N+]([O-])c1cccnc1NCCc1c[nH]c2ccccc12	13µM*	25%	2.5µM*	3.5µM*	·	?
COc1cccc(/C=N/NC(=O)CNC(=O)c2ccc3c(c2)OCCO3)c1O	2%	?	-6%	-3%	-15%	-16%
CCOC(=O)N1CCN(C(=O)CCSc2ccc(C)cc2)CC1	6%	23%	10%	8%	12%	-3%
Cc1cccc(N2CCN(C(=O)COc3cc4oc(=O)cc(C)c4cc3Cl)CC2)c1C	0%[9.26 µM]	5%	0%	0%	·	-1%
O=C(Nc1ccccc1C(F)(F)F)c1cc2ccccc2o1	10µM*	·	2.2µM*	2.5µM*	·	3.4µM*
SMILES	ELG1 genotoxic	p53 reactivation	Rab9 prom act	NPC1 prom act	SMN2 splice enh	FLuc counter
CC(=O)N1N=C(c2ccc(C)cc2)OC1c1ccc(C)cc1 (stereo unspecified)	18µM*	15%	?	?	26%	17µM*
CSc1nsc(N/N=C/c2ccc3c(c2)OCO3)c1C#N	?	?	0.79µM*	2.5µM*	5.6µM*	1.7µM*
CCCCN1CCc2nc(Nc3ccc(OC)cc3OC)ncc2C1	·	·	·	·	·	-1%
Cc1cccc(Cc2nnc(CCC(=O)N(C)C3CCOC3)o2)c1 (stereo unspecified)	13%	9%	19%	13%	·	?
CCOc1ccc2nc(N3CCN(C(=O)c4ccco4)CC3)sc2c1	·	·	·	·	·	21µM*
O=C(Nc1nc2ccccc2[nH]1)c1cccc([N+](=O)[O-])c1	9%	-3%	1.4µM*	3.5µM*	11µM*	?
O=C(COc1ccc(Cl)cc1)Nc1ccc(NC(=O)c2ccco2)cc1	?	0%	13%	16%	·	1%
O=C(Nc1ncccc1Cl)c1ccc2c(c1)OCCO2	5.2µM*	15%	2.5µM*	3.2µM*	10µM*	13µM*
C=CCN(C(=O)CCc1ccccc1OC)c1nc(-c2ccc(S(C)(=O)=O)cc2)cs1	-4%	5%	15%	1%	·	-16%
O=C(CCC(=O)N1CC2CCCN2c2ccccc21)NCc1ccccc1 (stereo unspecified)	·	·	·	·	·	-8%
CC(C)CC(=O)Nc1ccc(-c2cn3ccsc3n2)cc1	1.2µM*	?	0.56µM*	1.4µM*	10µM*	1.2µM*
O=C(CSc1ccccc1)N1CCc2ccccc21	?	?	3.5µM*	3.5µM*	18µM*	6.7µM*
O=C(CSc1ccccc1)Nc1ccc(N2CCOCC2)c(F)c1	?	29%	3.2µM*	3.5µM*	·	?
Cc1ccc(NC(=O)NCC2CC2(Cl)Cl)cc1 (stereo unspecified)	?	?	3.5µM*	2.2µM*	·	11µM*
Cc1ccc(-c2csc(NC(=O)C3CSC4(C)CCC(=O)N34)n2)cc1 (stereo unspecified)	14%	-4%	10%	-2%	·	-3%
Cc1nn2c(-c3ccccc3)ccnc2c1-c1ccccc1	?	?	?	?	-21%	5.4µM*
CC(=O)c1cccc(NC(=O)CSc2nnc3ccc(-c4ccc(Br)cc4)nn23)c1	·	·	·	·	·	4%
NC(=O)COC(=O)/C=C/c1ccccc1[N+](=O)[O-]	-1%	11%	-2%	-1%	13%	-2%
Nc1c(S(=O)(=O)O)cc(Nc2cccc(S(N)(=O)=O)c2)c2c1C(=O)c1ccccc1C2=O	·	·	·	·	-5%[9.22 µM]	·
Cc1cccc(/C=N\NC(=O)c2ccc(Cl)cc2)c1O	?	?	?	-22%	·	1.5µM*
CC1CCN(c2ccc(-c3cccc(NC(=O)c4ccco4)c3)nn2)CC1	0.52µM*	14%	1µM*	1.3µM*	·	0.15µM*
CCOc1ccc(-c2ccc(SCC(=O)NCC3CCCO3)nn2)cc1 (stereo unspecified)	5%	15%	3.2µM*	?	16µM*	5.4µM*
COc1ccccc1C(=O)N/N=C/c1ccc2c(c1)OCO2	?	29%	?	2.8µM*	·	11µM*

Screening data as filed in PubChem.
